The nature of experiment [1]: Caspase-3/7 induction in CHO-K1 cells by small molecules, qHTS assay (AID 1346980). Also: nearly all actives have a fitted effect of over 15% in size. Conditions: CHO-K1 caspase-3/7 induction, Caspase-Glo luminescence, 17 h; series mostly up to 92.4 µM. In outline: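 Wild-type cells were seeded at 1,500 per well and settled 5 hr at 37 C, 5% CO2, then exposed to DMSO-dissolved compounds for 17 hr. Caspase-Glo 3/7 reagent was added, and luminescence was read after 30min at room temperature.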
Background: In qHTS, concentration-response curves come from the screen itself.

A short description of experiment [2]: Caspase-3/7 induction in HepG2 cells by small molecules, qHTS cell viability counter screen (AID 1346981). Also: nearly all actives have a fitted effect of over 30% in size. Conditions: CellTiter-Fluor fluorescence, 17 h; series mostly up to 92.4 µM. The method, boiled down:
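Wild-type HepG2 cells, 2,000/well, settled 5 hr at 37 C, 5% CO2 before compound addition. Viability read by CellTiter-Fluor fluorescence, reagent added after 16 hr compound exposure, then 1 hr at 37C, in the same wells as the caspase read.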

Experiment [3] has as its target Nuclear receptor subfamily 1 group I member 2 (Homo sapiens) (UniProt O75469). In words: Human pregnane X receptor (PXR) small molecule agonists, qHTS assay (AID 1346982). Also: nearly all actives have a fitted effect of over 35% in size. Particulars: PXR-Luc HepG2, CYP3A4 luciferase reporter, 24 h; series mostly up to 92.4 µM. The method, boiled down: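 PXR-Luc HepG2 reporter cells (CYP3A4-driven luciferase) in 5% charcoal-stripped FBS medium, plated 5 h before compound addition, then treated 24 h at 37C. Luciferase read by ONE-Glo luminescence after 30 min at room temperature.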

In experiment [4] the target is Cytochrome P450 2D6 (Homo sapiens) (UniProt P10635). Briefly: Cytochrome P450 Family 2 Subfamily D Member 6 (CYP2D6) small molecule antagonists: luciferase reporter qHTS assay (AID 1671196). Also: nearly all actives have a fitted effect of over 50% in size. Particulars: P450-Glo CYP2D6 enzyme assay, luciferin luminescence, 1 h; series mostly up to 115 µM. The method, boiled down: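 Cell-free P450-Glo system: CYP2D6 with proluciferin substrate was pre-incubated with compound for 10 min, then reacted with NADPH regeneration for 1 h at room temperature. Luciferin product was detected after 20 min, and data were reported as relative luminescence units.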

Experiment [5] has as its target Cytochrome P450 2C19 (Homo sapiens) (UniProt P33261). In words: Cytochrome P450 Family 2 Subfamily C Member 19 (CYP2C19) small molecule antagonists: luciferase reporter qHTS assay (AID 1671197). Also: potency is read from the fitted curve at half-maximal effect; nearly all actives have a fitted effect of over 65% in size. Conditions: P450-Glo CYP2C19 enzyme, luciferin luminescence, 1 h; series mostly up to 115 µM. In outline:
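P450-Glo CYP2C19 system: enzyme-substrate mix with compound 10 min at room temperature, then NADPH regeneration solution, 1 h at 37C. Proluciferin-to-luciferin conversion detected by luminescence after 20 min with detection reagent; ketoconazole as positive control.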
Background: In a reporter assay the amount or activity of a reporter protein is the signal.

For experiment [6], the target named is Cytochrome P450 1A2 (Homo sapiens) (UniProt P05177). In words: Cytochrome P450 Family 1 Subfamily A Member 2 (CYP1A2) small molecule antagonists: luciferase reporter qHTS assay (AID 1671199). Also: nearly all actives have a fitted effect of over 50% in size. Also: potency is read from the fitted curve at half-maximal effect. Conditions: P450-Glo CYP1A2 enzyme, luciferin luminescence, 1 h; series mostly up to 115 µM. The method, boiled down:
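P450-Glo CYP1A2 enzyme–proluciferin substrate mix with compound 10 min at room temperature, then NADPH regeneration 1 h at room temperature. Luciferin detection reagent added, luminescence read after 20 min; furafylline positive control.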

The target in experiment [7] is Cytochrome P450 2C9 (Homo sapiens) (UniProt P11712). Briefly: Cytochrome P450 Family 2 Subfamily C Member 9 (CYP2C9) small molecule antagonists: luciferase reporter qHTS assay (AID 1671198). Also: nearly all actives have a fitted effect of over 50% in size. Particulars: P450-Glo CYP2C9 enzyme assay, luciferin luminescence; series mostly up to 115 µM. In outline:
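CYP2C9 activity was measured with a P450-Glo proluciferin substrate. Enzyme–substrate mix was held with compound for 10 min at room temperature, then NADPH regeneration solution was added for 1 h at 37C. Luciferin product was read as luminescence.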

Structures are written as SMILES. Results filed as inconclusive are left out. Activity calls are given as the source filed them. Calls follow the shape of the dose curve; as a rule, active = well fitted curve in the direction sought with a large enough effect in the repeat runs; inconclusive = weak or mixed curves; inactive = no such curve, though single readings can be large; an effect the other way counts as inactive or inconclusive.

Nuclear receptor subfamily 1 group I member 2 (Homo sapiens), sequence (O75469 whole entry, looked up): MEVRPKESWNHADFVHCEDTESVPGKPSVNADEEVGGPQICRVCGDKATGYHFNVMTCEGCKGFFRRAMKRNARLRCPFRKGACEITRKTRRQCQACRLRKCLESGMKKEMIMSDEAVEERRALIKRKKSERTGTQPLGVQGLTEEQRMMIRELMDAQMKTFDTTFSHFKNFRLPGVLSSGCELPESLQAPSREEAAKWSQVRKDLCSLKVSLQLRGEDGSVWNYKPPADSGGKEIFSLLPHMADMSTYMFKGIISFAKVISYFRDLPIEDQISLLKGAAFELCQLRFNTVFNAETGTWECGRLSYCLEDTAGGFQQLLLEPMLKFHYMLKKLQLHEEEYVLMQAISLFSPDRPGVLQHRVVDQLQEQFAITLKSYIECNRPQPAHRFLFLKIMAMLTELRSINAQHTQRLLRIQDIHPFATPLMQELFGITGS
Cytochrome P450 2D6 (Homo sapiens), sequence (P10635 whole entry, looked up): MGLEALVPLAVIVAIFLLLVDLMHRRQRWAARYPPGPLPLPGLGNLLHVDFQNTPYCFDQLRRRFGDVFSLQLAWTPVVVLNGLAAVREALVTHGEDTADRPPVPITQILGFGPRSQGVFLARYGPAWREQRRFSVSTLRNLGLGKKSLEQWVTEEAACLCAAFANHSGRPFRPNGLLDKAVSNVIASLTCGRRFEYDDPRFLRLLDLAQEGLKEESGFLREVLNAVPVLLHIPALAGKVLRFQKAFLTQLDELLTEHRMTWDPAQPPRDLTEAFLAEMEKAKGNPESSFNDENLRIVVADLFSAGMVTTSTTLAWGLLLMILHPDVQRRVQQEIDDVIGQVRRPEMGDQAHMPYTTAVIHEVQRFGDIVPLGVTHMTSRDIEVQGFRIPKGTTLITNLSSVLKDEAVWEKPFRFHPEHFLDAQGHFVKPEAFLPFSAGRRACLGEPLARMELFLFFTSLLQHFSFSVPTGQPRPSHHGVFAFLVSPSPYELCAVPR
Cytochrome P450 1A2 (Homo sapiens), sequence (P05177 whole entry, looked up): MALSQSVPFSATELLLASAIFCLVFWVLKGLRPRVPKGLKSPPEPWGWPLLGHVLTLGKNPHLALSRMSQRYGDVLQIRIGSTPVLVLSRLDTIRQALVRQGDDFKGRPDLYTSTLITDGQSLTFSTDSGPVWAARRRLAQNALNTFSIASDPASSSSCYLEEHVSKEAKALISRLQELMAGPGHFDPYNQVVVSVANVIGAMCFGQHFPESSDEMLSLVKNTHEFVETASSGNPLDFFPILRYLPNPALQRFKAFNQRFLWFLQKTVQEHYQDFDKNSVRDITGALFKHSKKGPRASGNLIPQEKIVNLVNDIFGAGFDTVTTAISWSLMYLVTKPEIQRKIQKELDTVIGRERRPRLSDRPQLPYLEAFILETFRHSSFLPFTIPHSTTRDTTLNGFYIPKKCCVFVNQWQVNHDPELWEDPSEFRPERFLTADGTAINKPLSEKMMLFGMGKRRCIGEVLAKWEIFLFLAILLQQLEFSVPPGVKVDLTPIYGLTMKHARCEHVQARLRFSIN
Cytochrome P450 2C9 (Homo sapiens), sequence (P11712 whole entry, looked up): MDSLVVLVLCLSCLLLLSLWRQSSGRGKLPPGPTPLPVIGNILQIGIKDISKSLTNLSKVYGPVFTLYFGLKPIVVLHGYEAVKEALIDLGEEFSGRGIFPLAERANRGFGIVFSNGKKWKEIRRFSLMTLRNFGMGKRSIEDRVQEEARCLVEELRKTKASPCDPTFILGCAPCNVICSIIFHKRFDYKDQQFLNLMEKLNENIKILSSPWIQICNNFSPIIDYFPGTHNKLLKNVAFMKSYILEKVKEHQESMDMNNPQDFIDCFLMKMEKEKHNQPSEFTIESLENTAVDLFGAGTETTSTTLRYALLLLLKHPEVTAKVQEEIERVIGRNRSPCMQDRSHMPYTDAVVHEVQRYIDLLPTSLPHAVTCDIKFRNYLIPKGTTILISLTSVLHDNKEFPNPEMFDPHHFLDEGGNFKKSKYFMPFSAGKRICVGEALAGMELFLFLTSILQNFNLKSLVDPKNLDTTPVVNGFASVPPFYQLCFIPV
Cytochrome P450 2C19 (Homo sapiens), sequence (P33261 whole entry, looked up): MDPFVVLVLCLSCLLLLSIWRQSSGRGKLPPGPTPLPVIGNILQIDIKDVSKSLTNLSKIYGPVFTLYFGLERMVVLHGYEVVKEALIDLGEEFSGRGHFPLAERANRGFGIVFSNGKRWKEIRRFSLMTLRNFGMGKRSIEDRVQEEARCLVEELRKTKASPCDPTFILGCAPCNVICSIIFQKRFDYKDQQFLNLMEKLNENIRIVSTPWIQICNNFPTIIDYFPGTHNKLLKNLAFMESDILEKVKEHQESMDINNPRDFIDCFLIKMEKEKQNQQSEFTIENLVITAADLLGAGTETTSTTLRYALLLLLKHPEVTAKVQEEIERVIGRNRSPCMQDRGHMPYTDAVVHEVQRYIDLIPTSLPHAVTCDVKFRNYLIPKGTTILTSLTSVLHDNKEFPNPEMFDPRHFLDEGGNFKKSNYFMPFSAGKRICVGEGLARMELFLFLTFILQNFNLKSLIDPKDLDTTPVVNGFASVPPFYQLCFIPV

On to `CCn1c2ccccc2c2ccccc21`, for which the Potency result in experiment [1], in experiment [2], in experiment [3] and in experiment [4] was “inactive” in each case. The Potency in experiment [5] is 22.4 µM (active); in experiment [6], 3.99 µM (active).

Regarding `CCc1cccc(C)c1N(C(=O)CS(=O)(=O)O)C(C)COC` (configuration not stated), the Potency entry in experiment [1], in experiment [2], in experiment [3], in experiment [4] and in experiment [6] was “inactive” each time.

In the case of `Nc1cc([N+](=O)[O-])ccc1Cl`, the Potency entry in experiment [1], in experiment [2], in experiment [3], in experiment [4] and in experiment [7] was “inactive” throughout. Moreover, in experiment [6], the Potency was 17.8 µM (active).

These data come from PubChem BioAssay (Tox21).
